Luciferase inh: blocks purified firefly luciferase enzyme activity. 2.5% of 76,000 active. purified P. pyralis luciferase, luminescence, biochemical. Potency, µM (series often up to 115 µM), actives largely listed as inhibitors; also: nearly all actives have a fitted effect of over 65% in size
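Purified 10nM P. pyralis luciferase with 10uM D-luciferin and 10uM ATP in 50mM Tris acetate pH 7.5, 10mM Mg acetate, 0.01% Tween-20, 0.05% BSA. qHTS titration; luminescence read by CCD imager.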
HEK cytotox: HEK 293 cell cytotoxicity | HEK 293 viability, ATP luminescence (CellTiter-Glo), 48-72 h | Potency, µM (titrated, usually from 115 µM), actives largely listed as inhibitors | 6.6% of 94,000 active | AID 1345083; also: nearly all actives have a fitted effect of over 60% in size
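250 HEK 293 cells/well; compound by pintool; incubated 48 or 72 hr at 37 degree Celsius; CellTiter-Glo added, 10 min RT, luminescence imaged.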
NPR1 antag: antagonists of human natriuretic peptide receptor Npr1; P16066; HEK293 hNpr1 GloSensor cGMP, ANP-stimulated luminescence; Potency, µM (titrated, usually from 46.3 µM), usual class: inhibitors; 1.6% of 76,000 active; calls by dose curve; also: nearly all actives have a fitted effect of over 60% in size
Target sequence (P16066 whole entry, looked up): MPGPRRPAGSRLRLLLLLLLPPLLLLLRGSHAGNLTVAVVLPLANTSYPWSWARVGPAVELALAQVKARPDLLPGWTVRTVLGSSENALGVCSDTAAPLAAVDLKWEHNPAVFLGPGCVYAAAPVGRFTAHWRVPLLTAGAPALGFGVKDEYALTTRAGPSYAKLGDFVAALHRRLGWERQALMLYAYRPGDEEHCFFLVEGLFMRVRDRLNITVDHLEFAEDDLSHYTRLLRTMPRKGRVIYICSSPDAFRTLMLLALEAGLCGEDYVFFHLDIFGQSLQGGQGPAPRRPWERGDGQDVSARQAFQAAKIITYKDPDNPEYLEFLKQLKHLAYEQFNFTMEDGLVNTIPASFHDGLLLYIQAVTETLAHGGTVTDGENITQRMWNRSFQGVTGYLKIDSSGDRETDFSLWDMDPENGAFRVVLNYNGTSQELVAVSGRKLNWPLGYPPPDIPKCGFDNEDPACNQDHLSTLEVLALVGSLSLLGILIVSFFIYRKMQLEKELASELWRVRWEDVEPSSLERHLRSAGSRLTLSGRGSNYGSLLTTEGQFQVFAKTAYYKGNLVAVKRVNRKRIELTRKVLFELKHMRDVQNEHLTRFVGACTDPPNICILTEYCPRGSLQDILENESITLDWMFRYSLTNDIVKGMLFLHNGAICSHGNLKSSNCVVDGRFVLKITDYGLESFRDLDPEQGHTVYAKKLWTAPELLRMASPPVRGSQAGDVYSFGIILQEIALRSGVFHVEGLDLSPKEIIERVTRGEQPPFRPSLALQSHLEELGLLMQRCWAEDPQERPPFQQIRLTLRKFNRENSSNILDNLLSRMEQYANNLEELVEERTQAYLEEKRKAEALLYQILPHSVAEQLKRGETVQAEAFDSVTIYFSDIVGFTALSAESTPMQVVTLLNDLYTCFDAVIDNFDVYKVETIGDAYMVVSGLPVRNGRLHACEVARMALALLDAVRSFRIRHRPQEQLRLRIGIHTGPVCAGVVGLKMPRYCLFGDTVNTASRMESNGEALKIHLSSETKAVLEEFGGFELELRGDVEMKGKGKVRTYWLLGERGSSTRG
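Compound pre-incubated 30 min at room temperature on GloSensor-loaded HEK293 cells stably carrying hNpr1 and the pGS-40F cGMP biosensor. Stimulation uses hNppA at 0.1 nM final; luminescence is taken at baseline and 20 min post-agonist.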
NIH3T3 tox: cytotoxic compounds in NIH 3T3 cells; NIH 3T3 viability, CellTiter-Glo ATP luminescence, 48-72 h; Potency, µM (top dose mostly 96.7 µM), actives largely listed as inhibitors; 4.3% of 94,000 active; AID 1345082; also: nearly all actives have a fitted effect of over 55% in size
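First NIH 3T3 cells are plated at 400 cells/well; next compound is pinned in; then plates incubate 48 or 72 hr at 37 °C; finally CellTiter-Glo is added and luminescence read after 10 min.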
Npr1 antag conf: hNpr1 antagonism, confirmation assay; 76% of 1,400 active; shares compounds with NPR1 antag; HEK293 hNpr1 cGMP GloSensor luminescence, ANP-stimulated; AID 1347044; Potency, µM (doses to about 57.6 µM), most hits filed as inhibitors; calls by dose curve; also: nearly all actives have a fitted effect of over 70% in size
Npr2 selectivity: antagonizes human Npr2, subtype selectivity check; HEK293 hNpr2 GloSensor cGMP luminescence, CNP-stimulated; shares compounds with NPR1 antag; AID 1347046; 67% of 1,400 active; Potency, µM (titrated, usually from 57.6 µM), usual class: inhibitors; calls by dose curve; also: nearly all actives have a fitted effect of over 70% in size
FLuc inh counter: inhibits firefly luciferase, false Npr1 antagonist flag; shares compounds with NPR1 antag; Potency, µM (top dose mostly 57.6 µM), hits mostly inhibitors; purified FLuc enzyme, luminescence, Km substrate; 0.7% of 1,400 active; AID 1347047
GloSensor ctrl: control cell line activity, Npr1 antagonist counter-screen; shares compounds with NPR1 antag; HEK293 GloSensor cGMP, SNP-stimulated, luminescence; Potency, µM (titrated, usually from 57.6 µM), actives largely listed as inhibitors; 69% of 1,400 active; AID 1347051; calls by dose curve; also: nearly all actives have a fitted effect of over 70% in size
Of the large screens only hits and unclear results are named; the others gave an inactive call (follow-up assays come after a bar, where shown). An excerpt weighted towards active compounds, which were near 11% of everything screened. Unless noted, calls follow the shape of the dose curve; as a rule, active = well fitted curve in the direction sought with a large enough effect; inconclusive = small, poorly fitted or top-dose-only effect, or another doubt; inactive = no such curve, though single readings can be large; an effect the other way counts as inactive or inconclusive.

Cc1nc(C2CC(O)C2)cc(N2CCN(c3cnn(C)c(=O)c3)CC2)n1 (centres undefined)	none
COc1ccc(CNC(=O)c2cc3c(s2)CCN(C(=O)c2ccccc2)C3)cc1OC	HEK cytotox inconclusive, NPR1 antag 2.51µM, NIH3T3 tox inconclusive | Npr1 antag conf 3.43µM | Npr2 selectivity 4.85µM | FLuc inh counter inactive | GloSensor ctrl 3.06µM
COc1ccc(NC(=O)N[C@H]2CO[C@H]3[C@@H]2OC[C@H]3OC(=O)Nc2ccc(Oc3ccccc3)cc2)cc1	HEK cytotox 18µM, NPR1 antag 13µM, NIH3T3 tox inconclusive | Npr1 antag conf 14µM | Npr2 selectivity 17µM | FLuc inh counter inactive | GloSensor ctrl 12µM
COc1cccc(C(=O)Nc2cnc(-c3ccccc3)nc2)c1	HEK cytotox inconclusive
O=C(Cc1ccc(F)cc1)NC1CCN(c2ccc3nnc(C4CC4)n3n2)C1 (centres undefined)	none (no result: Luciferase inh, NPR1 antag)
COc1ccc(C(=O)Nc2ccc(-c3noc([C@@H]4CCCN4CC4CCCCC4)n3)cn2)cc1	HEK cytotox 45µM, NPR1 antag 10µM, NIH3T3 tox inconclusive | Npr1 antag conf 6.9µM | Npr2 selectivity 12µM | FLuc inh counter inactive | GloSensor ctrl 12µM
O=C1NCc2ccccc2CC12CCCCN2Cc1ccccc1 (centres undefined)	none (no result: Luciferase inh, NPR1 antag)
COc1ccc(CNC(=O)c2ccc3c(c2)N(C(=O)c2ccc(F)cc2)CC3)cc1OC	HEK cytotox 31.6µM, NPR1 antag 2.24µM, NIH3T3 tox inconclusive | Npr1 antag conf 3.06µM | Npr2 selectivity 3.85µM | FLuc inh counter inactive | GloSensor ctrl 3.06µM
COc1ccc(CN2CCCC23Cc2ccccc2CNC3=O)cn1 (centres undefined)	none (no result: Luciferase inh, NPR1 antag)
COc1ccc(OC)c(S(=O)(=O)N[C@H]2CO[C@H]3[C@@H]2OC[C@H]3OC(=O)Nc2cccc(C(F)(F)F)c2)c1	HEK cytotox inconclusive, NPR1 antag 13µM, NIH3T3 tox inconclusive | Npr1 antag conf 27µM | Npr2 selectivity 22µM | FLuc inh counter inactive | GloSensor ctrl 27µM
N#Cc1ccc(CN2CCC3(CC2)CC(c2cccc(C(F)(F)F)c2)=NO3)cc1	HEK cytotox 31.6µM, NPR1 antag 8.91µM, NIH3T3 tox 28.2µM | Npr1 antag conf inconclusive | Npr2 selectivity inconclusive | FLuc inh counter inactive | GloSensor ctrl inconclusive
COCCn1c(=O)c2c(n1Cc1ccccc1)CN(C(=O)c1cc3ccccc3[nH]1)CC2	NIH3T3 tox inconclusive
O=C1N(CC2CC2)CCOC12CCN([S+](=O)([O-])c1ccc(C(F)(F)F)cc1)CC2	HEK cytotox inconclusive, NPR1 antag 11.2µM, NIH3T3 tox inconclusive | Npr1 antag conf 17.7µM | Npr2 selectivity 19.8µM | FLuc inh counter inactive | GloSensor ctrl 11.1µM
Cc1ccc2nc3n(c2c1)[C@@H](CNCc1ccc2c(c1)OCO2)COC3	HEK cytotox inconclusive, NPR1 antag 25.1µM, NIH3T3 tox inconclusive | Npr1 antag conf 35.3µM | Npr2 selectivity 35.3µM | FLuc inh counter inactive | GloSensor ctrl 31.4µM
O=C(NC1CCCC1)c1noc(-c2ccc[nH]c2=O)n1	none
COc1ccc(N2CCN(c3nc(C(=O)NCc4cccc(C)c4)cs3)CC2)cc1	HEK cytotox 18µM, NPR1 antag 16µM, NIH3T3 tox inconclusive | Npr1 antag conf 15µM | Npr2 selectivity 15µM | FLuc inh counter inactive | GloSensor ctrl 12µM

Screens as filed in PubChem.
